Assay results: PubChem BioAssay (NCATS)
Records with an inconclusive call do not appear. Where a call stands in place of a potency, no number is given. Activity calls are given as the source filed them. Calls follow the shape of the dose curve; as a rule, active = well fitted curve in the direction sought with a large enough effect; inconclusive = small, poorly fitted or top-dose-only effect, or another doubt; inactive = no such curve, though single readings can be large; an effect the other way counts as inactive or inconclusive.

System: not listed separately
Assay: Cellular Toxicity (caspase-3) Renal Proximal Tubule (AID 667);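 also: cells exposed to compound for 16 hours at 37 °C before detection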
Settings: renal proximal tubule cells; series mostly up to 91.7 µM
In short: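 In qHTS format, rat primary proximal tubule cells seeded at 1000 per well are exposed to compounds for 16 hours at 37 °C. An increase in Caspase-Glo 3/7 luminescence indicates caspase activation.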

With c1ccc2c(c1)Nc1ccccc1S2 as the molecule, how does the outcome read?
Its outcome is “inactive”.

Which outcome does the source give for Clc1ccc(COC(Cn2ccnc2)c2ccc(Cl)cc2Cl)cc1 (stereo unspecified) here?
Its outcome is “inactive”.

For Oc1ccc(Cl)cc1Cc1ccccc1, which outcome is on record?
Its outcome is “inactive”.

With CNCC(O)c1ccc(O)cc1 (stereo unspecified) as the molecule, how does the outcome read?
Its outcome is “inactive”.

For CCCC(C)(COC(N)=O)COC(=O)NC(C)C (stereo unspecified), which outcome is on record?
The outcome was “inactive”.

For Oc1ccccc1-c1ccccc1, which outcome is on record?
The outcome was “inactive”.

For CCOP(=S)(OCC)Oc1cc(C)nc(C(C)C)n1, which outcome is on record?
The outcome was “inactive”.

With NCC(O)c1ccc(O)cc1 (stereo unspecified) as the molecule, how does the outcome read?
Its outcome is “inactive”.

Which outcome does the source give for OCCOc1ccccc1 here?
Its outcome is “inactive”.

With Oc1cccc2cccnc12 as the molecule, how does the outcome read?
The outcome was “inactive”.

Biological target: Guanine nucleotide-binding protein G(i) subunit alpha-1 (Homo sapiens) (UniProt P63096)
Assay: qHTS Assay for Inhibitors of RGS12 GoLoco Motif Activity (Green Fluorophore) (AID 879);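 also: negative values mean loss of peptide binding seen as reduced polarization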
Settings: Galphai1/FITC-RGS12 GoLoco peptide, fluorescence polarization; series mostly up to 57.1 µM
In short: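 A drop in FITC polarization marked displacement of the FITC-tagged RGS12 GoLoco peptide (10 nM) from Gαi1 (50 nM). Compounds were incubated 10 min at room temperature in Tris pH 7.5 buffer containing 150 mM NaCl, 0.1 mM GDP and 0.05% NP40; unlabeled peptide titration served as control.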

Chain of Guanine nucleotide-binding protein G(i) subunit alpha-1 (Homo sapiens) (P63096 whole entry, looked up): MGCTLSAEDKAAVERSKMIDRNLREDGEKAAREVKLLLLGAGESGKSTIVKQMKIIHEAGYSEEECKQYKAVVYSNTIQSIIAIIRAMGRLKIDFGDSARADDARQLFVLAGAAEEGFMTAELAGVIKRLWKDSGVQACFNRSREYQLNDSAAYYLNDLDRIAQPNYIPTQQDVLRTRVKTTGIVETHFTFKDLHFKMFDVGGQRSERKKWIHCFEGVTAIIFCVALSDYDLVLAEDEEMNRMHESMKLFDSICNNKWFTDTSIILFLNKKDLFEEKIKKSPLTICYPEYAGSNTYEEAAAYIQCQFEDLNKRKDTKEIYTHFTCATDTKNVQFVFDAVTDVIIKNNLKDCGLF

With Cc1cccc(C)c1NC1=NCCCS1 as the molecule, how does the outcome read?
The outcome was “inactive”.

Which outcome does the source give for NN=C(N)N here?
The outcome was “inactive”.

For CC(=O)[C@H]1CC[C@H]2[C@@H]3CC[C@H]4C[C@H](O)CC[C@]4(C)[C@H]3C(=O)C[C@]12C, which outcome is on record?
The outcome was “inactive”.

With Fc1ccc(C(OCCN2CCN(CCCc3ccccc3)CC2)c2ccc(F)cc2)cc1 as the molecule, how does the outcome read?
Its outcome is “inactive”.

With O=c1[nH]c2ccccc2n1CCCN1CCC(n2c(=O)[nH]c3cc(Cl)ccc32)CC1 as the molecule, how does the outcome read?
The outcome was “inactive”.

For N#CC(C#N)=Cc1ccc(O)c(O)c1, which outcome is on record?
Its outcome is “inactive”.

With Clc1cccc(N2CCNCC2)c1 as the molecule, how does the outcome read?
The outcome was “inactive”.

With CNCC(O)c1ccc(O)cc1 (stereo unspecified) as the molecule, how does the outcome read?
The outcome was “inactive”.

For Cc1ncc(CNC(=O)N(CCCl)N=O)c(N)n1, which outcome is on record?
The outcome was “inactive”.

With CCCC(C)(COC(N)=O)COC(=O)NC(C)C (stereo unspecified) as the molecule, how does the outcome read?
The outcome was “inactive”.

With Nc1ccncc1 as the molecule, how does the outcome read?
Its outcome is “inactive”.

With CCCN1CCC[C@@H]2Cc3[nH]ncc3C[C@H]21 as the molecule, how does the outcome read?
Its outcome is “inactive”.

For O=c1[nH]c2ccccc2n1C1CCN(CCCC(c2ccc(F)cc2)c2ccc(F)cc2)CC1, which outcome is on record?
The outcome was “inactive”.

With COc1ccccc1N1CCNCC1 as the molecule, how does the outcome read?
The outcome was “inactive”.

With NCC(CC(=O)O)c1ccc(Cl)cc1 (stereo unspecified) as the molecule, how does the outcome read?
Its outcome is “inactive”.

With NCC1(CC(=O)O)CCCCC1 as the molecule, how does the outcome read?
The outcome was “inactive”.

For CCn1cc(C(=O)O)c(=O)c2ccc(C)nc21, which outcome is on record?
Its outcome is “inactive”.

Biological target: Cytochrome P450 2C9 (Homo sapiens) (UniProt P11712)
Assay: qHTS Assay for Inhibitors and Substrates of Cytochrome P450 2C9 (AID 883); also: nearly all actives have a fitted effect of over 60% in size; also: potency is read from the fitted curve at half-maximal effect
Settings: recombinant CYP2C9, luciferin-H luminescence, 60 min; series mostly up to 57.1 µM
In short: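 Inhibition of CYP2C9 is scored as loss of luminescence, with 57uM sulphaphenazole defining 100% inhibition. Substrate Luciferin-H is used at 100uM, equal to its KM; enzyme at 10nM in 25mM KPO4, 60 min at 37C with NADPH regeneration.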

Chain of Cytochrome P450 2C9 (Homo sapiens) (P11712 whole entry, looked up): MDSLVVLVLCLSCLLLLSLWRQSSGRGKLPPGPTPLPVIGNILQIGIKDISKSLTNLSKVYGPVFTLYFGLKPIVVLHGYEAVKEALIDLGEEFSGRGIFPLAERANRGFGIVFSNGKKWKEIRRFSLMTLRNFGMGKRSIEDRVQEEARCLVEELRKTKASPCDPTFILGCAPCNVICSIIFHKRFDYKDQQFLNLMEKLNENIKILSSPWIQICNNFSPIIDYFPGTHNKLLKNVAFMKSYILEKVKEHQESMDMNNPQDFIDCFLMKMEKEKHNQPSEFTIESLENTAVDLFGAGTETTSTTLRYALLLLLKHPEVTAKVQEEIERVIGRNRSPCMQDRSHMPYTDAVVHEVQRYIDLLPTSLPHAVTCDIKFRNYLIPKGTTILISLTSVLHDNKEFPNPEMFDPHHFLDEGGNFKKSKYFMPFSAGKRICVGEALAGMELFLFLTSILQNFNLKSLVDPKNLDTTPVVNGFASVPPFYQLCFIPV

Which Potency does the source give for N#CC(C#N)=Cc1ccc(O)c(O)c1 here?
Its Potency is 7.94 µM (active).

For O=c1[nH]c2ccccc2n1C1CCN(CCCC(c2ccc(F)cc2)c2ccc(F)cc2)CC1, which Potency is on record?
The Potency was “inactive”.

With NCC1(CC(=O)O)CCCCC1 as the molecule, how does the Potency read?
The Potency was “inactive”.

Biological target: Cytochrome P450 3A4 (Homo sapiens) (UniProt P08684)
Assay: qHTS Assay for Inhibitors and Substrates of Cytochrome P450 3A4 (AID 884); also: nearly all actives have a fitted effect of over 50% in size
Settings: recombinant CYP3A4, Luciferin-PPXE luminescence; series mostly up to 57.1 µM
In short: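 Luminescent readout of luciferin produced by CYP3A4 (20 nM) dealkylation of Luciferin-PPXE, 25 uM (its KM). NADPH-driven reaction ran 60 min at RT after 10 min compound preincubation; data scaled to 57 uM ketoconazole as 100% inhibition.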

Chain of Cytochrome P450 3A4 (Homo sapiens) (P08684 whole entry, looked up): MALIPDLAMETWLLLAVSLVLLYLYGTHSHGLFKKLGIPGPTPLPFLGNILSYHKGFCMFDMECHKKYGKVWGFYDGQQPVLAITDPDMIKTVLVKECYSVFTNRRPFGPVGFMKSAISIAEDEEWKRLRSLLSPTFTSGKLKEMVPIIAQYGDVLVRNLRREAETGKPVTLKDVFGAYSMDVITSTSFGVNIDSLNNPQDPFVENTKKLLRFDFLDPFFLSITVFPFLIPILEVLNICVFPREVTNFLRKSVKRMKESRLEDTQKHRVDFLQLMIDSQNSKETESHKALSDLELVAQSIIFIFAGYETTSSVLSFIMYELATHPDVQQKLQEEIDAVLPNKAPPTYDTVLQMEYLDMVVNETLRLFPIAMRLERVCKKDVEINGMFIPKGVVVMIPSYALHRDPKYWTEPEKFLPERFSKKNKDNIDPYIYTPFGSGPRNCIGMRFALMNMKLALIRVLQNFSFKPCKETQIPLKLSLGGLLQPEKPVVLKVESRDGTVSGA

For CNCC(O)c1ccc(O)cc1 (stereo unspecified), which Potency is on record?
The Potency was “inactive”.

For CCCN1CCC[C@@H]2Cc3[nH]ncc3C[C@H]21, which Potency is on record?
Its Potency is “inactive”.

Which Potency does the source give for Oc1ccccc1-c1ccccc1 here?
Its Potency is “inactive”.

For O=c1[nH]c2ccccc2n1C1CCN(CCCC(c2ccc(F)cc2)c2ccc(F)cc2)CC1, which Potency is on record?
Its Potency is “inactive”.

With COc1ccccc1N1CCNCC1 as the molecule, how does the Potency read?
The Potency was “inactive”.

With NCC(O)c1ccc(O)cc1 (stereo unspecified) as the molecule, how does the Potency read?
Its Potency is “inactive”.

Which Potency does the source give for OCCOc1ccccc1 here?
Its Potency is “inactive”.

Which Potency does the source give for NCC1(CC(=O)O)CCCCC1 here?
The Potency was “inactive”.

With Oc1cccc2cccnc12 as the molecule, how does the Potency read?
Its Potency is “inactive”.

Biological target: Cytochrome P450 3A4 (Homo sapiens) (UniProt P08684)
Assay: qHTS Assay for Activators of Cytochrome P450 3A4 (AID 885); also: nearly all actives have a fitted effect of over 65% in size
Settings: recombinant CYP3A4, Luciferin-PPXE luminescence, 60 min; series mostly up to 57.1 µM
In short: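 Using 20nM recombinant human CYP3A4 in potassium phosphate (200mM), substrate Luciferin-PPXE at 25uM, luminescent luciferin detection followed a 60-min RT NADPH reaction; data scaled to 57 uM ketoconazole.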

Which outcome does the source give for NN=C(N)N here?
The outcome was “inactive”.

Which outcome does the source give for Clc1ccc(COC(Cn2ccnc2)c2ccc(Cl)cc2Cl)cc1 (stereo unspecified) here?
Its outcome is “inactive”.

Which outcome does the source give for Clc1cccc(N2CCNCC2)c1 here?
Its outcome is “inactive”.

With CCCC(C)(COC(N)=O)COC(=O)NC(C)C (stereo unspecified) as the molecule, how does the outcome read?
The outcome was “inactive”.

With N[C@@H](Cc1ccc(N(CCCl)CCCl)cc1)C(=O)O as the molecule, how does the outcome read?
Its outcome is “inactive”.

Which outcome does the source give for NCC(CC(=O)O)c1ccc(Cl)cc1 (stereo unspecified) here?
The outcome was “inactive”.

Biological target: Cytochrome P450 2D6 (Homo sapiens) (UniProt P10635)
Assay: qHTS Assay for Inhibitors and Substrates of Cytochrome P450 2D6 (AID 891); also: nearly all actives have a fitted effect of over 60% in size; also: potency is read from the fitted curve at half-maximal effect
Settings: recombinant CYP2D6, luciferin-ME EGE luminescence; series mostly up to 57.1 µM
In short: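 Luminescent read-out of luciferin formed by 5 nM human CYP2D6 demethylating 30 uM Luciferin-ME EGE (Km level) over 60 min at room temperature after NADPH regeneration addition. Data normalized to full inhibition by 1.43 uM quinidine.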

Chain of Cytochrome P450 2D6 (Homo sapiens) (P10635 whole entry, looked up): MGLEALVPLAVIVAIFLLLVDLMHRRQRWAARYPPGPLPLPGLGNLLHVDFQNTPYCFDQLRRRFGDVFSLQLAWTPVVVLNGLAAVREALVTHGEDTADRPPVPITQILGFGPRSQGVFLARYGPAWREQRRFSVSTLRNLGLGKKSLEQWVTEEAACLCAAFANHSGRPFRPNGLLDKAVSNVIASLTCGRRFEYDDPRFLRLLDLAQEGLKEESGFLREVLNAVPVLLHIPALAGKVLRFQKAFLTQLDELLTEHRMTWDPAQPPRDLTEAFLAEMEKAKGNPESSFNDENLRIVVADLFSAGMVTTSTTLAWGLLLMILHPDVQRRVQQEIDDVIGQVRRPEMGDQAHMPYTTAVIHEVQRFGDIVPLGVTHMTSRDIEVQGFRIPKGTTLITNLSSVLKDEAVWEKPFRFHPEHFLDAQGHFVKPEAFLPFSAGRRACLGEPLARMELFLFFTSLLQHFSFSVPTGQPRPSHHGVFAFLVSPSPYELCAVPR

With N#CC(C#N)=Cc1ccc(O)c(O)c1 as the molecule, how does the Potency read?
Its Potency is “inactive”.

With Clc1cccc(N2CCNCC2)c1 as the molecule, how does the Potency read?
The Potency was 3.98 µM (active).

With NCC1(CC(=O)O)CCCCC1 as the molecule, how does the Potency read?
The Potency was “inactive”.

Biological target: Cytochrome P450 2C19 (Homo sapiens) (UniProt P33261)
Assay: qHTS Assay for Inhibitors and Substrates of Cytochrome P450 2C19 (AID 899); also: nearly all actives have a fitted effect of over 60% in size
Settings: recombinant CYP2C19, luciferin-H EGE luminescence; series mostly up to 57.1 µM
In short: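 5nM enzyme + 10uM Luciferin-H EGE (=KM), 50mM KPO4; cpd pin-transferred, 10 min 37C; NADPH regen, 60 min 37C; stopped w/ luciferin detection reagent, 20 min; luminescence. Normalized to 57uM ketoconazole (AC100).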

Chain of Cytochrome P450 2C19 (Homo sapiens) (P33261 whole entry, looked up): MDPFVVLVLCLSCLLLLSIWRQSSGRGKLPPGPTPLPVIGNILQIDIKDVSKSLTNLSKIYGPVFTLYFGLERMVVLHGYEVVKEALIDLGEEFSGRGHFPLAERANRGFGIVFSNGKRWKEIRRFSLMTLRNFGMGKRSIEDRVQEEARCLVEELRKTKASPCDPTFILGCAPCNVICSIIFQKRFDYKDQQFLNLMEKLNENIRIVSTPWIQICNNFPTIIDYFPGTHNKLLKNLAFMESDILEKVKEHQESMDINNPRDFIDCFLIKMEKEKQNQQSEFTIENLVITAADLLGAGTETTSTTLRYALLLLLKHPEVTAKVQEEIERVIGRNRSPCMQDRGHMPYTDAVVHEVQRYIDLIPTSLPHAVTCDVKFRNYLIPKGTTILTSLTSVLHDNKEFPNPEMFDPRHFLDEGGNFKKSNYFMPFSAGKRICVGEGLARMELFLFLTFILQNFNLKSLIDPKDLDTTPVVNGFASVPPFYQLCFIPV

With N#CC(C#N)=Cc1ccc(O)c(O)c1 as the molecule, how does the Potency read?
Its Potency is “inactive”.

Which Potency does the source give for COc1ccccc1N1CCNCC1 here?
Its Potency is “inactive”.

With NCC1(CC(=O)O)CCCCC1 as the molecule, how does the Potency read?
Its Potency is “inactive”.
